Compound activity as filed in PubChem.
Hits are enriched below; roughly 6.2% of the tested compounds scored in any of these assays.
FMDV inh: antivirals against foot and mouth disease virus | actives 1.2% (n = 410,000) | AID 1159524 | Potency, µM (series often up to 57.9 µM), most hits filed as inhibitors | FMDV antiviral cell-based qHTS; calls by dose curve; tested in HEK293T cells; further: read-out not given here; nearly all actives have a fitted effect of over 45% in size
Lassa entry inh: Lassa virus entry inhibition | Lassa virus pseudotype entry inhibition, cell reporter | Potency, µM (series often up to 37.9 µM), most hits filed as inhibitors | actives 1.2% (n = 300,000) | AID 540256; calls by dose curve; tested in HEK293 cells; further: nearly all actives have a fitted effect of over 50% in size
Marburg entry inh: Marburg virus entry inhibition; Marburg virus pseudotyped entry inhibition, cell reporter; Potency, µM (highest dose often 37.8 µM), actives largely listed as inhibitors; actives 1.8% (n = 300,000); AID 540276; calls by dose curve; tested in HEK293 cells
HCMV inh: blocks human cytomegalovirus replication; HFF cells, HCMV-luciferase reporter, 72 h; hits give low values; actives 4.5% (n = 410,000); AID 1259415; activity change, negative = inhibition, % at 57.5 µM; in the data active means activity change below about -60%; inconclusive means no clear call, values can overlap the other calls; inactive means above about -39%
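Cell-based, HFFs, 1000 cells/well, 16 h 37C; cpds in DMSO + HCMV-luc, MOI 1 PFU/cell; 72 h 37C; OneGlo luminescence after 5 min RT; norm. to buffer vs Salinomycin 10uM.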
Large screens that a line does not name were inactive.

COc1ccccc1CNS(=O)(=O)c1ccc(F)cc1Br	Marburg entry inh inconclusive (no result: FMDV inh, Lassa entry inh)
Cc1cc(NC(=O)c2ccc(C)s2)n(-c2nc3ccccc3[nH]2)n1	HCMV inh -74
CC(=O)NCCc1ccc(S(=O)(=O)Nc2ccc3c(c2)OCCO3)cc1	HCMV inh -63.6
COc1ccc(OC)c(S(=O)(=O)NCCc2sc(C)nc2C)c1	none (no result: Marburg entry inh)
COC(=O)c1ccc2c(=O)n(CCCCCC(=O)N3CCN(c4ccc(Cl)cc4)CC3)c(=O)[nH]c2c1	none (no result: Marburg entry inh)
COC(=O)Cc1c(O)ccn(CCc2c[nH]c3ccccc23)c1=O	HCMV inh inconclusive (no result: Lassa entry inh, Marburg entry inh)
O=C(N/N=C/c1cccs1)C1COc2ccccc2O1 (stereo not given)	Lassa entry inh inconclusive (no result: FMDV inh)
CCC(C)Nc1nc(-c2cccc(OC)c2O)nc2ccccc12 (stereo not given)	FMDV inh 28.2µM, Lassa entry inh inconclusive, Marburg entry inh inconclusive
O=c1cc(-c2ccccc2)[nH]c2ccccc12	Marburg entry inh inconclusive, HCMV inh -76
CC(C)C(=O)N1CCCC1(C)C(=O)Nc1ccc(-n2cncn2)cc1 (stereo not given)	none (no result: Lassa entry inh, Marburg entry inh)
CCN(CC)CC(=O)Nc1ccc(Oc2ccc(NC(=O)CN(CC)CC)cc2)cc1	Marburg entry inh 4µM
Cc1c(C(=O)Nc2cnccn2)oc2ccccc12	none
Nc1nc(N)c2c(ccc3nccc32)[nH]1	HCMV inh -96 (no result: Lassa entry inh, Marburg entry inh)
COc1ccc(CCNC(=O)C2CC2)cc1	none
O=C(C1CCCN(S(=O)(=O)c2ccc(Br)s2)C1)N1CCN(c2ccc(F)cc2)CC1 (stereo not given)	FMDV inh inconclusive, Marburg entry inh inconclusive, HCMV inh inconclusive
CN(Cc1cnc2nc(N)nc(N)c2n1)c1ccc(C(=O)NC(CCC(=O)O)C(=O)O)c2ccccc12 (stereo not given)	Lassa entry inh inconclusive, Marburg entry inh inconclusive, HCMV inh -101
CCn1c(CCNC(=O)c2ccc(Cl)c(Cl)c2)nnc1SCCOc1ccc(OC)cc1	FMDV inh 40µM, HCMV inh -65
COc1ccc(-c2csc(NC(=O)CSc3ccc(Br)cc3)n2)c(OC)c1	FMDV inh inconclusive, Lassa entry inh 12.6µM, Marburg entry inh inconclusive
O=C(O)c1cccc(-n2sc3ccccc3c2=O)c1	HCMV inh -61 (no result: Lassa entry inh, Marburg entry inh)
CCOC(=O)C1CCN(C(c2cccnc2)c2c(NC(=O)c3ccco3)sc(C)c2C)CC1 (stereo not given)	FMDV inh 25.1µM, Lassa entry inh inconclusive, Marburg entry inh inconclusive, HCMV inh -97.3
O=C(CCl)N(C/C=C/c1ccccc1)c1ccc2c(c1)OCCO2	FMDV inh 25µM, Lassa entry inh inconclusive
Cc1ccccc1C(=O)NC(NC(=O)c1ccccc1C)c1cccc([N+](=O)[O-])c1	Lassa entry inh inconclusive, Marburg entry inh inconclusive
CC1C(=O)Nc2ccc(S(=O)(=O)NCc3ccc(N(C)C)cc3)cc2NC1=O (stereo not given)	Marburg entry inh inconclusive
COc1ccc(NC(=O)COC(=O)c2c3c(nc4ccccc24)CCCC3)cc1	FMDV inh 22µM, Lassa entry inh inconclusive, Marburg entry inh inconclusive
COc1cccc(C(Nc2ccccc2)c2ccc3ccc(C)nc3c2O)c1 (stereo not given)	none (no result: Lassa entry inh, Marburg entry inh)
Cn1cc(CCC(=O)N2CCCC(CCC(=O)NCc3ccccc3F)C2)cn1 (stereo not given)	none (no result: Lassa entry inh, Marburg entry inh)
O=C(NC1CCN(Cc2ccccc2)C1)c1cc(COc2ccc(F)cc2F)on1 (stereo not given)	HCMV inh -102 (no result: Lassa entry inh, Marburg entry inh)
CCc1noc(C)c1C(=O)N1CCN(c2cccc(C)c2C)CC1	FMDV inh inconclusive, Lassa entry inh inconclusive
CCC1(C)Cc2c(sc3nnn(CC(=O)Nc4ccccc4)c(=O)c23)CO1 (stereo not given)	none
CCOC(=O)c1cccc(NS(=O)(=O)c2cc(Br)cc3c2N(C(=O)C2CC2)CC3)c1	FMDV inh inconclusive, Marburg entry inh inconclusive
O=C(c1cccc(Cl)c1)c1nn(-c2ccccc2)c(=O)cc1C(F)(F)F	FMDV inh inconclusive, HCMV inh -71.6
c1ccc(-c2nn(-c3ccccc3)[n+](-c3ccccc3)n2)cc1	FMDV inh inconclusive, Marburg entry inh inconclusive, HCMV inh -95
CCCCOc1cccc(C(=O)N(Cc2ccc(Br)o2)C2CCS(=O)(=O)C2)c1 (stereo not given)	Marburg entry inh inconclusive, HCMV inh inconclusive
COc1ccc(OC)c(-c2csc(NC(=O)CSc3ccccc3)n2)c1	Lassa entry inh 16.4µM, Marburg entry inh inconclusive, HCMV inh inconclusive
CCC(Sc1nc2ccccc2c2nc(CCc3c(C)n[nH]c3C)nn12)C(=O)Nc1ccc(OC)cc1 (stereo not given)	none (no result: Marburg entry inh)
CCOC(=O)CC1N=NN=N1	none (no result: FMDV inh, Lassa entry inh, HCMV inh)
